Laboratory results from PubChem BioAssay (EPA / NIEHS).
Results filed as inconclusive are left out. The source made the active and inactive calls. The calls were made as follows, unless noted: active = hit-call score of the fitted dose curve at least 0.9, where 1 is the maximum; inconclusive = response in the unintended direction; inactive = score below 0.9.

Target: human Peroxisome Proliferator-activated Receptor alpha (PPARa), PPARA (gene 5465) (UniProt Q07869)
Test: ATG_PPARa_TRANS: Attagene TRANS-FACTORIAL HepG2 Assay for human Peroxisome Proliferator-activated Receptor alpha (PPARa) (AID 2283001);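 as to AC50: potency for gain of reporter signal over DMSO so agonist or activator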
Settings: not given
Procedure, shortened: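 Exposure: 24 h, transiently transfected HepG2 cells. Endpoint: GAL4-UAS reporter mRNA, RT-PCR with capillary electrophoresis fluorescence. Baseline: DMSO; increases fitted.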

human Peroxisome Proliferator-activated Receptor alpha (PPARa), PPARA (gene 5465), sequence (Q07869 whole entry, looked up): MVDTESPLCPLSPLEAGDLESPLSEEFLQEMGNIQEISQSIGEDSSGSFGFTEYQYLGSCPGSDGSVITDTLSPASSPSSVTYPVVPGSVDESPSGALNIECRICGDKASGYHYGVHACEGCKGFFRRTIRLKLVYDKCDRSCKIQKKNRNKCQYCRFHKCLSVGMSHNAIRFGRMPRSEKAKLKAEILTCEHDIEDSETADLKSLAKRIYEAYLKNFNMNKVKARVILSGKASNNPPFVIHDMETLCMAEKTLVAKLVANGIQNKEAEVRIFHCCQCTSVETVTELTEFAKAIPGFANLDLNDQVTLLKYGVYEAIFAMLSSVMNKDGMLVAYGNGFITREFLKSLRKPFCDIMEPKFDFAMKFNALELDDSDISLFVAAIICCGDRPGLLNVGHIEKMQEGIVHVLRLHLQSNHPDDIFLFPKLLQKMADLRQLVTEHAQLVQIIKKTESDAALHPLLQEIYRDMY

SMILES | outcome | AC50
CCCCCCCCCCCC#N | inactive | –
O=C(NC(=O)c1c(F)cccc1F)Nc1ccc(Oc2ccc(C(F)(F)F)cc2Cl)cc1F | inactive | –
CC1CCCC1.[C-]#[O+].[C-]#[O+].[C-]#[O+].[Mn] | inactive | –
CC(=O)C=Cc1ccccc1 | – | 100 µM (active)
C=CC(=O)OC | inactive | –
N#CCNCC#N | inactive | –
CN(C)N | inactive | –
O=[N+]([O-])C=Cc1ccccc1 | inactive | –
Nc1ccc(Cl)c(Cl)c1 | inactive | –
CCCCOP(=O)(O)OCCCC | inactive | –
O=C(O)CCl | inactive | –
CC(O)CN(CC(C)O)CC(C)O (centres undefined) | inactive | –
Nc1cc(Cl)cc(Cl)c1 | inactive | –
O=[N+]([O-])c1ccc(Cl)cc1 | inactive | –
Cc1ccc(C)c2ccccc12 | inactive | –
C=CCO | inactive | –
Nc1ccc(-c2ccc(N)c(N)c2)cc1N | inactive | –
C=CC(=O)OCCCCOC(=O)C=C | inactive | –
CCOC(=O)C1OC1(C)c1ccccc1 (centres undefined) | inactive | –
O=[N+]([O-])c1cc([N+](=O)[O-])c2ccccc2c1 | inactive | –
C=CC(=O)OCCO | inactive | –
CCCCCCCCCCCCCCCC[N+](C)(C)C | – | 49.2 µM (active)

Target: human Peroxisome Proliferator-activated Receptor delta (PPARd), PPARD (gene 5467) (UniProt Q03181)
Test: ATG_PPARd_TRANS: Attagene TRANS-FACTORIAL HepG2 Assay for human Peroxisome Proliferator-activated Receptor delta (PPARd) (AID 2283002)
Settings: not given
Procedure, shortened: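 Multiplexed trans-activation format: HepG2 liver cells expressing exogenous NR-Gal4 chimeras and GAL4-UAS reporters were exposed for 24 h. Reporter mRNA was detected by RT-PCR with capillary electrophoresis fluorescence; activity fitted as gain of signal relative to DMSO.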

human Peroxisome Proliferator-activated Receptor delta (PPARd), PPARD (gene 5467), sequence (Q03181 whole entry, looked up): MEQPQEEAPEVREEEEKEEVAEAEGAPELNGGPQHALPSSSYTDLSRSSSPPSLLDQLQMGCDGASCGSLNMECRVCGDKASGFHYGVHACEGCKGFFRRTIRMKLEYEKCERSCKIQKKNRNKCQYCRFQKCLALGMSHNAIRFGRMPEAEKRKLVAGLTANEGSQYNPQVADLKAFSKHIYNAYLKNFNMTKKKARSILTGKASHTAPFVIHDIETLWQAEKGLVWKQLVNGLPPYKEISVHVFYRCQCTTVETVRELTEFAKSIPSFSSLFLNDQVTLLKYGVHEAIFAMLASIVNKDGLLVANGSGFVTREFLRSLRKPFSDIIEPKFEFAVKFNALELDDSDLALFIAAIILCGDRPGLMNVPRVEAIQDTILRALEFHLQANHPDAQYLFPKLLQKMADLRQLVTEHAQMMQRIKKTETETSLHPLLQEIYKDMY

SMILES | outcome
CCCCCCCCCCCC#N | inactive
O=C(NC(=O)c1c(F)cccc1F)Nc1ccc(Oc2ccc(C(F)(F)F)cc2Cl)cc1F | inactive
CCCCNP(N)(N)=S | inactive
CC(=O)C=Cc1ccccc1 | inactive
CCC(=O)c1ccc(Cl)cc1 | inactive
N#CCNCC#N | inactive
CCCCOP(=O)(O)OCCCC | inactive
Cc1ccc(C)c2ccccc12 | inactive
C=CCO | inactive
CC(=O)c1cc2c(cc1C)C(C)(C)C(C)CC2(C)C (centres undefined) | inactive
Nc1ccc(-c2ccc(N)c(N)c2)cc1N | inactive
C=CC(=O)OCCCCOC(=O)C=C | inactive
[Cl][Sb]([Cl])[Cl] | inactive
CC(C)[C@@H](C(=O)O[C@@H](C#N)c1cccc(Oc2ccccc2)c1)c1ccc(Cl)cc1 | inactive
C[C@]12CC[C@H]3[C@@H](CC[C@@]45O[C@@H]4C(O)=C(C#N)C[C@]35C)[C@@H]1CC[C@@H]2O | inactive
C=CC(=O)OCCO | inactive
CCCCCCCCCCCCCCCC[N+](C)(C)C | inactive

Read-out: Intercellular Adhesion Molecule 1 (ICAM1), ICAM1 (gene 3383)
Test: BSK_3C_ICAM1: BioMAP Diversity Plus: 3C Assay for Intercellular Adhesion Molecule 1 (ICAM1) Biomarker Activity (AID 2283003; active = hit-call score of the fitted dose curve at least 0.9, where 1 is the maximum; inactive = score below 0.9)
Settings: primary human endothelial cells (HUVEC); actives raise or lower the signal
Procedure, shortened: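 ELISA read-out of ICAM-1; HUVEC (primary human), 3C system, 24 h post-dosing; bidirectional fit vs DMSO baseline.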

SMILES | outcome | AC50
CCCCCCCCCCCC#N | inactive | –
CC(C)CCCCCCCOC(=O)c1ccccc1C(=O)OCCCCCCCC(C)C | inactive | –
O=[N+]([O-])C=Cc1ccccc1 | – | 7.32 µM (active)
O=[N+]([O-])c1ccc(Cl)cc1 | inactive | –
Nc1ccc(-c2ccc(N)c(N)c2)cc1N | inactive | –

Read-out: not listed separately
Test: BSK_3C_Proliferation: Cell Proliferation Assessment in the BioMAP Diversity Plus: 3C Assay (AID 2283006; active = hit-call score of the fitted dose curve at least 0.9, where 1 is the maximum; inactive = score below 0.9;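 as to AC50: potency may reflect either rise or fall in cell number versus DMSO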)
Settings: primary human endothelial cells (HUVEC)
Procedure, shortened: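 HUVEC, sub-confluent; 48 h chemical exposure; 10% TCA fix, 0.1% SRB stain, A560 total protein. Gain or loss of signal fitted both directions vs DMSO control.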

SMILES | AC50 | outcome
CCCCCCCCCCCC#N | 32.2 µM (active) | –
CC(C)CCCCCCCOC(=O)c1ccccc1C(=O)OCCCCCCCC(C)C | – | inactive
O=[N+]([O-])C=Cc1ccccc1 | 1.37 µM (active) | –
O=[N+]([O-])c1ccc(Cl)cc1 | – | inactive
Nc1ccc(-c2ccc(N)c(N)c2)cc1N | – | inactive

Target: Peroxisome proliferator-activated receptor gamma (Homo sapiens) (UniProt P37231)
Test: ATG_PPARg_TRANS: Attagene TRANS-FACTORIAL HepG2 Assay for human Peroxisome Proliferator-activated Receptor-gamma (PPARg) (AID 2283007)
Settings: not given
Procedure, shortened: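 Gain-of-signal endpoint relative to DMSO, derived from reporter mRNA levels quantified by RT-PCR and capillary electrophoresis. Cells were HepG2 transiently expressing a chimeric NR-Gal4 construct with GAL4-UAS reporters, exposed to chemicals for 24 h.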

Peroxisome proliferator-activated receptor gamma (Homo sapiens), sequence (P37231 whole entry, looked up): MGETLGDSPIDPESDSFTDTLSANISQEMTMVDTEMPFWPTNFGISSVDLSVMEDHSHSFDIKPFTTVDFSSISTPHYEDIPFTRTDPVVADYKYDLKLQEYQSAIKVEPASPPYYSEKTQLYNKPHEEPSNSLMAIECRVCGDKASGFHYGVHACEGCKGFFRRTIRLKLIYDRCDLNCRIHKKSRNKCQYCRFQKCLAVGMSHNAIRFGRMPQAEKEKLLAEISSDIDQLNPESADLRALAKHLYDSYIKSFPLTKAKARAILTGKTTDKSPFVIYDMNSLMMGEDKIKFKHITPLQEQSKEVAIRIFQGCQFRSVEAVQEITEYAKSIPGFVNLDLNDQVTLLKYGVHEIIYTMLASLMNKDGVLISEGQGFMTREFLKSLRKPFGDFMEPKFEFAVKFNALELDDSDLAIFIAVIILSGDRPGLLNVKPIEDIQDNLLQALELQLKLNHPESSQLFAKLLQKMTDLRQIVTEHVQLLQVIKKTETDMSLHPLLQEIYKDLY

SMILES | AC50 | outcome
CCCCCCCCCCCC#N | 80.6 µM (active) | –
O=C(NC(=O)c1c(F)cccc1F)Nc1ccc(Oc2ccc(C(F)(F)F)cc2Cl)cc1F | 3.59 µM (active) | –
CC(=O)C=Cc1ccccc1 | 27 µM (active) | –
Nc1ccccc1C(=O)Oc1ccc2ccccc2c1 | 54.9 µM (active) | –
N#CCNCC#N | – | inactive
O=[N+]([O-])C=Cc1ccccc1 | 8.83 µM (active) | –
Nc1ccc(Cl)c(Cl)c1 | – | inactive
CCCCOP(=O)(O)OCCCC | – | inactive
O=C(O)CCl | – | inactive
Cc1ccc(C)c2ccccc12 | – | inactive
[CH3][Sn]([Cl])([Cl])[Cl] | – | inactive
CC(=O)c1cc2c(cc1C)C(C)(C)C(C)CC2(C)C (centres undefined) | – | inactive
Nc1ccc(-c2ccc(N)c(N)c2)cc1N | – | inactive
C=CC(=O)OCCCCOC(=O)C=C | 2.14 µM (active) | –
CCOC(=O)C1OC1(C)c1ccccc1 (centres undefined) | 100 µM (active) | –
[Cl][Sb]([Cl])[Cl] | – | inactive
CC(C)[C@@H](C(=O)O[C@@H](C#N)c1cccc(Oc2ccccc2)c1)c1ccc(Cl)cc1 | – | inactive
C[C@]12CC[C@H]3[C@@H](CC[C@@]45O[C@@H]4C(O)=C(C#N)C[C@]35C)[C@@H]1CC[C@@H]2O | – | inactive
O=[N+]([O-])c1cc([N+](=O)[O-])c2ccccc2c1 | 6.62 µM (active) | –
CCCCCCCCCCCCCCCC[N+](C)(C)C | 27.4 µM (active) | –

Target: Nuclear receptor subfamily 1 group I member 2 (Homo sapiens) (UniProt O75469)
Test: ATG_PXR_TRANS: Attagene TRANS-FACTORIAL HepG2 Assay for human Pregnane X Receptor (PXR) (AID 2283008)
Settings: not given
Procedure, shortened: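 Multiplexed TRANS reporter panel in HepG2; this component tracks PXR-Gal4-driven reporter mRNA after 24 h dosing, measured by RT-PCR with capillary electrophoresis fluorescence, fitted against DMSO.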

Nuclear receptor subfamily 1 group I member 2 (Homo sapiens), sequence (O75469 whole entry, looked up): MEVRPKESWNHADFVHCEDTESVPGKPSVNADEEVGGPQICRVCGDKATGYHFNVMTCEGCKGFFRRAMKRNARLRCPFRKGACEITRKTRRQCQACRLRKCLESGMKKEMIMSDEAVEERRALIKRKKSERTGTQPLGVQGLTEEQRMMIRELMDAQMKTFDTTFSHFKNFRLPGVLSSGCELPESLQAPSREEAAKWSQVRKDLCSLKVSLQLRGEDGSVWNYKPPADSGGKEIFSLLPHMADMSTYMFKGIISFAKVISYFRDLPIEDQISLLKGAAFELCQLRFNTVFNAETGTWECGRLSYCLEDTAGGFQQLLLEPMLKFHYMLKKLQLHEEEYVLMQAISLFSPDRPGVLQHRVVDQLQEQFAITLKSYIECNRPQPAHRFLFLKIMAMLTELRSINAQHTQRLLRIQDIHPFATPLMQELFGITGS

SMILES | AC50 | outcome
CCCCCCCCCCCC#N | 19.5 µM (active) | –
O=C(NC(=O)c1c(F)cccc1F)Nc1ccc(Oc2ccc(C(F)(F)F)cc2Cl)cc1F | – | inactive
CC1CCCC1.[C-]#[O+].[C-]#[O+].[C-]#[O+].[Mn] | – | inactive
CC(=O)C=Cc1ccccc1 | 35.9 µM (active) | –
CCC(=O)c1ccc(Cl)cc1 | – | inactive
Nc1ccccc1C(=O)Oc1ccc2ccccc2c1 | 48.6 µM (active) | –
CC(C)CCCCCCCOC(=O)c1ccccc1C(=O)OCCCCCCCC(C)C | – | inactive
CN1C[C@H](C(=O)N[C@]2(C)O[C@@]3(O)[C@@H]4CCCN4C(=O)[C@H](Cc4ccccc4)N3C2=O)C=C2c3cccc4[nH]cc(c34)C[C@H]21 | 0.534 µM (active) | –
O=[N+]([O-])C=Cc1ccccc1 | 8.62 µM (active) | –
Nc1ccc(Cl)c(Cl)c1 | – | inactive
CCCCOP(=O)(O)OCCCC | – | inactive
Nc1cc(Cl)cc(Cl)c1 | – | inactive
Cc1ccc(C)c2ccccc12 | 51.3 µM (active) | –
COC(=O)COc1ccc(Cl)cc1Cl | – | inactive
[CH3][Sn]([Cl])([Cl])[Cl] | – | inactive
CC(=O)c1cc2c(cc1C)C(C)(C)C(C)CC2(C)C (centres undefined) | 3.25 µM (active) | –
c1cc(OCC2CO2)ccc1Cc1ccc(OCC2CO2)cc1 (centres undefined) | 20.6 µM (active) | –
C=CC(=O)OCCCCOC(=O)C=C | – | inactive
CCOC(=O)C1OC1(C)c1ccccc1 (centres undefined) | – | inactive
COc1ncc(F)c2nc(S(=O)(=O)Nc3c(F)cccc3F)nn12 | – | inactive
CC(C)[C@@H](C(=O)O[C@@H](C#N)c1cccc(Oc2ccccc2)c1)c1ccc(Cl)cc1 | 0.752 µM (active) | –
C[C@]12CC[C@H]3[C@@H](CC[C@@]45O[C@@H]4C(O)=C(C#N)C[C@]35C)[C@@H]1CC[C@@H]2O | 27.4 µM (active) | –
O=[N+]([O-])c1cc([N+](=O)[O-])c2ccccc2c1 | 9.2 µM (active) | –
C=CC(=O)OCCO | – | inactive
CCCCCCCCCCCCCCCC[N+](C)(C)C | – | inactive
